# Only some compounds are listed: those with a hit (about 2.9% of all), similar ones and a draw of the others.
# KDM5B inhibitor – inhibitors of human KDM5B histone demethylase. Q9UGL1. KDM5B demethylase, FDH-coupled NADH fluorescence (FDH is formaldehyde dehydrogenase). Potency, µM (series often up to 57.7 µM), actives largely listed as inhibitors. 2.6% of 220,000 active. AID 1347165; note: potency is the fitted concentration of half-maximal effect; 0% is about no effect; nearly all actives have a fitted effect of over 70% in size
# Target sequence (Q9UGL1 whole entry, looked up): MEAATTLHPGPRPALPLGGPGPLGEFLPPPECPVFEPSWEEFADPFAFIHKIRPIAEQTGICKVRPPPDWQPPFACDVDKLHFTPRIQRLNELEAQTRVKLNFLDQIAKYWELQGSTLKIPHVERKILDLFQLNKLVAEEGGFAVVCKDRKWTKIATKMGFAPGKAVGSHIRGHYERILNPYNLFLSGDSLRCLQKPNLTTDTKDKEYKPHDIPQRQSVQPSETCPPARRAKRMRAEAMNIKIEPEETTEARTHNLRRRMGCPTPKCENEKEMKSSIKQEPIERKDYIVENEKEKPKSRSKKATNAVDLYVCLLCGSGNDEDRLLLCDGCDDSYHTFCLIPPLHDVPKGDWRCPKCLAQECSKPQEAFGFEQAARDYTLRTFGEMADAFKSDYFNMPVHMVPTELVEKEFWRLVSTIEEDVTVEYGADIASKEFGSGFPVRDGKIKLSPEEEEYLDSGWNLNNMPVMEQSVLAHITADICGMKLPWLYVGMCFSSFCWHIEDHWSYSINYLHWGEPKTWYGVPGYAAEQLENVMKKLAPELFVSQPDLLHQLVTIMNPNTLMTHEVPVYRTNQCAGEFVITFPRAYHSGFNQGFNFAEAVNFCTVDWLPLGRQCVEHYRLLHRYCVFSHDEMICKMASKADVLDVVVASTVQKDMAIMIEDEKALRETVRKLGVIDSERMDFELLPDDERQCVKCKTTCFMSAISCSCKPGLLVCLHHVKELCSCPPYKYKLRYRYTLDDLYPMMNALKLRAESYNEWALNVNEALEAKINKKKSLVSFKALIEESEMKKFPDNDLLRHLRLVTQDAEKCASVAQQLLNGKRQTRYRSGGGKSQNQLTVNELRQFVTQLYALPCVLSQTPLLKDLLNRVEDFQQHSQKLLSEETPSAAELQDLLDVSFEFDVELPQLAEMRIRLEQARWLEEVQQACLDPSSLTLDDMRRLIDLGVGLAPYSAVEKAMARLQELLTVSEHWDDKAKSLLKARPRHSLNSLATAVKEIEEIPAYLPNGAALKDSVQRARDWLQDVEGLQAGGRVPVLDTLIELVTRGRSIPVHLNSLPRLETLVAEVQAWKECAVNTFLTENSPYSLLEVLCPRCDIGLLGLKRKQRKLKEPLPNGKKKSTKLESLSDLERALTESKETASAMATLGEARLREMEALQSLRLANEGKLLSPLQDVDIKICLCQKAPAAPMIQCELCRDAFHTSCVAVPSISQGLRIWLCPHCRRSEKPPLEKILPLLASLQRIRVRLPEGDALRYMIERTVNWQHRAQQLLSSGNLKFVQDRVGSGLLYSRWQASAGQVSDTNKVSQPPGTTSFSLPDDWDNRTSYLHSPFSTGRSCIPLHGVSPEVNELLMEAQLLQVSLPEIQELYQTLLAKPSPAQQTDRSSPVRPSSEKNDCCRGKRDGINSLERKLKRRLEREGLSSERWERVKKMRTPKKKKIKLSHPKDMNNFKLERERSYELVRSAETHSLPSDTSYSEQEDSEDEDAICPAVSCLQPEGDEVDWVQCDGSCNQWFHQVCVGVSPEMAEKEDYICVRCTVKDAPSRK
#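 Here, H3K4me3 peptide (12.5 µM in substrate mix) is demethylated by KDM5BΔAP, 200 nM final, after 10 min compound exposure. Formaldehyde product is coupled through FDH (0.25 U/mL in mix) to NADH fluorescence; 30-min ΔRFU feeds dose-response curves.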
# IP6K1 inhibitor – blocks human inositol hexakisphosphate kinase 1; Q92551; IP6K1 kinase, ADP-Glo luminescence, 2 h; hits give low values; activity change, % (series mostly up to about 58 µM); 0.81% of 140,000 active; AID 1645851; in the data active = activity change below about -25%; note: % is set by controls: 0 for no effect and ±100 for the full control effect
#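 ADP-Glo luminescence measures ADP made by human IP6K1 during a 2 h RT reaction with ATP/IP6 (mix at 1.3 mM/130 uM); top library doses 57.5 and 19.1 uM final.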
# SNCA viab count – reduces viability of HEK-293 SNCA reporter cells | HEK-293-SNCA-luc viability, GF-AFC fluorescence, 24 h | Potency, µM (highest dose often 57.1 µM), without a hit: at the highest dose activity change, negative = cytotoxicity, hits mostly cytotoxic | 0.12% of 150,000 active;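 note: potency is the fitted concentration of half-maximal effect; 0% = DMSO-treated cells and -100% = medium-only wells without cells; nearly all actives have a fitted effect of over 30% in size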
#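 HEK-293-SNCA-luc cells (1500/well) plated 24 h, then exposed 24 h to a dilution series; GF-AFC added 30 min at 37C, fluorescence 405/540 nm; normalised to medium-only and DMSO wells, Hill fit.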
# SNCA expr inh – reduces expression of the alpha-synuclein gene; HEK-293 SNCA-luciferase knock-in, luminescence, 24 h; Potency, µM (top dose mostly 57.2 µM), for the others: top-dose activity change, negative = inhibition, most hits filed as inhibitors; 0.17% of 140,000 active; AID 1671194;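 note: potency is the fitted concentration of half-maximal effect; plate controls were DMSO cells for no effect and cell-free wells for full effect; nearly all actives have a fitted effect of over 45% in size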
# Starred values were filed as active, the others as inactive; i = inactive; ? = inconclusive; · = not tested or not shown; [ ] = dose if it differs, or a comment. Unless noted, calls come from the whole dose curve; as a rule, active = well fitted curve in the direction sought with a large enough effect; inconclusive = small, poorly fitted or top-dose-only effect, or another doubt; inactive = no such curve, though single readings can be large; an effect the other way counts as inactive or inconclusive.
SMILES,KDM5B inhibitor,IP6K1 inhibitor,SNCA viab count,SNCA expr inh
COC(=O)N1CCC(N2C(=O)c3c(c(C)nn3-c3ccccc3)C2C2CC2)C1 (centres undefined),·,0,·,·
CCOC(=O)c1ccccc1NC(=O)Cn1c(N(C)Cc2ccccc2)nc(C)cc1=O,16µM*,12,10%,-3%
O=C(NC1CC1)c1cc(C2CC2)nc2onc(C3CCCNC3)c12 (centres undefined),?,-2,-1%,17%
CC(C)N1CC[C@H](c2nnc(-c3cccnc3)o2)C1,?,5,0%[87.6 µM],13%[87.6 µM]
O=C1c2cc(N3CCOCC3)nc(-c3ccccc3F)c2CN1CC(F)(F)F,32µM*,5,-10%[87.6 µM],-8%[87.6 µM]
CC(C)c1noc(-c2cccn3c(CNC(=O)c4ccc(F)c(F)c4)nnc23)n1,11µM*,4,-2%,-14%
O=C1COc2ccc(-c3ccncc3)nc2CN1Cc1ccc(C(F)(F)F)cc1,40µM*,-9,0%[87.6 µM],?
O=C1COc2ccc(-c3ccncc3)nc2CN1Cc1ccccc1F,35µM*,2,4%[87.6 µM],-19%[87.6 µM]
Cc1ccc2nc(C)c(C)c(C(=O)NCc3nc(-c4ncccn4)no3)c2c1,28µM*,-1,-7%,11%
Cc1ccc(C)c(Cn2ccn3nc(-c4ccc(F)cc4)c(CO)c3c2=O)c1,?,13,-2%,-10%
Cc1ccc(C)c(-c2cc3c(=O)n(CCNC(=O)c4cccc(N(C)C)c4)ccn3n2)c1,32µM*,7,?,?
CN(C)C(=O)c1ccc(CC2CCN(C(=O)CC3CCCCC3)CC2)cc1,i,-16,-15%,-27%
CCC(C)Nc1ccc2nncn2n1 (centres undefined),28µM*,1,10%,11%
COc1ccc(-c2cc(N3CCC(NC(=O)COc4ccccc4C)CC3)n[nH]2)cc1,16µM*,18,?,?
CC(C)Oc1cccc(-c2cccc(COc3cnc4c(ccn4CC(=O)O)c3)c2)c1,?,-8,-4%[87.6 µM],3%[87.6 µM]
O=c1c2c(CO)c(-c3ccccc3)nn2ccn1Cc1ccccc1Cl,?,4,7%,59%
CSc1ccc(-c2cccc(CN3CCC(NC(=O)Nc4ccccc4F)CC3)c2)cc1,·,27,·,·
Brc1ccc(-c2noc(/C=C/c3ccccc3)n2)cc1,i,·,·,·
C1CNC(c2nc(CCOCC3CCOCC3)no2)C1 (centres undefined),i,24,5%,1%
Cn1ncc2c(N)nc(NC3CC(c4cc(=O)[nH]c(C5CC5)n4)C3)nc21 (centres undefined),20µM*,8,-2%,-4%
Cn1cnc2cc(-c3ccc(F)cc3)cc(C(=O)NCCc3ccccn3)c21,28µM*,-3,10%[87.6 µM],-2%[87.6 µM]
COc1ccccc1-c1cc(C(=O)N(C)Cc2ccccc2)c2cnn(C)c2n1,·,1,·,·
CN(C)C[C@@H]1CN(c2ccccn2)C[C@H]1NC(=O)CC1=CCCCC1,32µM*,-3,-9%,1%
COc1ccc(CN2Cc3[nH]cnc3C[C@H]2c2nc(-c3ccc4ccccc4c3)no2)cc1,16µM*,10,-15%,14%
O=[S+]1([O-])CCN(Cc2ccc(-c3cnc4c(OCc5ccccc5)nccn34)cc2)CC1,22µM*,8,-10%,9%
SMILES,KDM5B inhibitor,IP6K1 inhibitor,SNCA viab count,SNCA expr inh
COc1ccc(F)cc1-c1cccc(C(=O)NCC(=O)NC2CCN(Cc3ccccc3)CC2)c1,·,2,·,·
O=C(NCC(F)(F)F)c1ccc2c(c1)C1(CCN(CC3CC3)C1)CN2Cc1ccccc1 (centres undefined),20µM*,19,-1%,-13%
COc1cc([C@H]2Oc3cc([C@H]4Oc5cc(O)cc(O)c5C(=O)[C@H]4O)ccc3O[C@H]2CO)ccc1O,·,·,15%,?
CCCn1nc(C(=O)N2CCN(c3ccccn3)CC2)c2ccccc2c1=O,i,·,·,·
COc1ccc(-c2cccc(C(=O)N3CCN(C(=O)c4cccnc4)CC3)c2)nn1,·,-1,·,·
COc1ccc(-c2noc(C(=O)O)c2[C@@H](C)NC(=O)c2cccn2C)cc1,40µM*,-7,1%[87.6 µM],12%[87.6 µM]
O=C(CNC(=O)c1ccccc1)NCc1nnc2ccc(-c3ccccc3)nn12,32µM*,4,-4%,-13%
COc1ccc(S(=O)(=O)N2C[C@@H]3C[C@H](C2)c2ccc(-c4ccc(OC(F)(F)F)cc4)c(=O)n2C3)cc1,28µM*,-3,0%,-10%
Cc1ccc(-c2nc(-c3cccs3)c(-c3cccs3)[nH]2)cc1,?,-14,-3%,2%
O=C(Cc1cccc(Cl)c1)N1CCN(C(=O)c2nc3cccnc3n(CCc3ccccc3)c2=O)CC1,·,10,2%,-5%
CC(C)Cn1c(=O)c(C(=O)N2CCC(c3ccccc3)CC2)nc2cccnc21,·,1,-14%,16%
O=C(NCCCc1ccccc1)C1CCN(c2nccc(Nc3ccccc3F)n2)CC1,·,3,?,?
Cn1nc(C(=O)N2CCc3nc4cc[nH]n4c(=O)c3C2)c2ccccc21,32µM*,6,4%,48%
CC(C)NC(=O)C1CCCN(Cc2cccc(-c3cccs3)c2)C1 (centres undefined),·,8,·,·
Cc1cn2nc(C(=O)N3CCOCC3)cc2c(N(C)Cc2ccccc2)n1,?,0,-2%,-18%
O=C(Nc1cccc(C(F)(F)F)c1)c1nc2c(o1)CCN(CC1CC1)CC2,?,-5,5%[87.6 µM],-17%[87.6 µM]
CCOc1ccc(-c2cc3c(=O)n(CCNC(=O)c4ccc(OC)cc4)ccn3n2)cc1,?,2,-3%,55%
COc1cccc(C(=O)NCCn2ccn3nc(-c4ccc(C)c(C)c4)cc3c2=O)c1,i,-12,-12%,103%
OCC1CCCN(c2ccc(-c3nc(-c4cccc(C(F)(F)F)c4)no3)cn2)C1 (centres undefined),28µM*,-2,1%,48%
CC1(NC(=O)C2CC2)CN(Cc2nc(-c3ccc(Oc4ccccc4)cc3)cs2)C1,i,4,-23%[87.6 µM],?
COc1ccc(-c2cc3nc4c(c(=O)n3[nH]2)CN(C(=O)c2sccc2C)CC4)cc1,?,3,5%,-22%
OCC1CN(c2ncccn2)CC12CCN(Cc1ccc3[nH]ccc3c1)CC2 (centres undefined),22µM*,16,8%,?
CCn1c2c(c(=O)n1-c1ccccc1)CCN(C(=O)c1ccc(Oc3ccccc3)cc1)C2,i,8,?,3%
Cc1ccccc1C(=O)N1CCN(Cc2ccccc2-c2cccnc2)CC1,·,13,4%[12.5 µM],-3%
CN(C)c1cccc(-c2cnc(Nc3cccc(N[S+](C)(=O)[O-])c3)c3c2CCO3)c1,?,-9,?,-21%[87.6 µM]
COc1cccc(CN2CCc3nc(C(=O)NCC4CC4)oc3CC2)c1,40µM*,-6,-3%[87.6 µM],46%[87.6 µM]
CC(C)NC(=O)[C@@H]1C[C@@H](NC(=O)c2cnc3c(O)cccn3c2=O)CN1C,35µM*,-12,?,10%
